# Bioassay records (PubChem BioAssay)
# Hits are enriched below; roughly 7.4% of the tested compounds scored in any of these assays.
# FLuc modulator – firefly luciferase modulation, counter-screen for miR-21 project; AID 588342; 6.9% of 360,000 active; Potency, µM (series often up to 57.5 µM), for the others: at the top dose activity change, negative = inhibition, hits mostly inhibitors; purified FLuc, Km substrates, luminescence inhibition;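 further: plate controls were vehicle for no effect and reference inhibitor for full effect; nearly all actives have a fitted effect of over 55% in size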
# Target sequence (P08659 whole entry, looked up): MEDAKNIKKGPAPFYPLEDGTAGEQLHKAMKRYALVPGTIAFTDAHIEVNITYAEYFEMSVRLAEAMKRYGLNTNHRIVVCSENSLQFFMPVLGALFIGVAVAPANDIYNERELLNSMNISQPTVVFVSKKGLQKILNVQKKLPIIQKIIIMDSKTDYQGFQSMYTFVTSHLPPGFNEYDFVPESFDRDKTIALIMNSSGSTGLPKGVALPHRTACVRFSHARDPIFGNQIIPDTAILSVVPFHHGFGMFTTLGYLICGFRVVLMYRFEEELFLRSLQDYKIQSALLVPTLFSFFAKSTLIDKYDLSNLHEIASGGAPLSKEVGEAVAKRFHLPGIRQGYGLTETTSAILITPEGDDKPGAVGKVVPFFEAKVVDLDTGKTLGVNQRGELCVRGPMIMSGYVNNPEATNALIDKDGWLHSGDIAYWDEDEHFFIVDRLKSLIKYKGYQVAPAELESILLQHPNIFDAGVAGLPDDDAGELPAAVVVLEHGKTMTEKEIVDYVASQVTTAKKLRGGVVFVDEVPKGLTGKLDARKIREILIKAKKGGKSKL
#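 Purified P. pyralis luciferase (10nM final) with 10uM D-luciferin and 10uM ATP (Km levels) in 50mM Tris acetate pH 7.5, 10mM Mg acetate, 0.01% Tween-20, 0.05% BSA; qHTS 6-point titration, ~60 µM downward; luminescence read.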
# Luc counter – counter-screen: inhibitors of Kinase-Glo firefly luciferase; AID 1379; Kinase-Glo luciferase, ATP luminescence, 8 min; Potency, µM (highest dose often 38.3 µM), for inactives: top-dose activity change, negative = inhibition, usual class: inhibitors; 0.28% of 200,000 active; further: on the % scale 0 is the no-effect control and ±100 the full control effect; nearly all actives have a fitted effect of over 60% in size
#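 Kinase-Glo luciferase light output from ATP and luciferin was measured with 10 uM ATP, within the enzyme's linear range. Buffer: 50 mM imidazole pH 7.2, 50 mM KCl, 7 mM MgCl2, 0.01% Tween 20, 0.05% BSA; luminescence read after 8 min at ambient temperature.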
# NPC1 promoter act – activators of NPC1 promoter. Huh7 NPC1 promoter luciferase reporter, 24 h. Potency, µM (titrated, usually from 9.22 µM), for the others: at the highest dose activation, usual class: activators. 2.4% of 320,000 active; further: % of control where 0% means no effect; nearly all actives have a fitted effect of over 60% in size
#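 Huh7 cells stably carrying NPC1 promoter–luciferase, plated in Opti-MEM with 10% FBS for 2 h, were exposed to compound in DMSO for 24 h at 37 °C; luciferase reagent was added for 10 min and luminescence read.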
# SMN2 splice enh – increases expression of the SMN2 splice variant; HEK293 SMN2-luciferase splicing reporter, luminescence, 30-36 h; Potency, µM (top dose mostly 46.1 µM), inactives show top-dose activity change, positive = activation, most hits filed as activators; 2.8% of 210,000 active; further: % of control where 0% means no effect; nearly all actives have a fitted effect of over 55% in size
#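 HEK293 cells carry an SMN2 minigene-luciferase reporter in which exon 7 inclusion puts luciferase in frame. Cells were seeded at 2000 cells/well, attached for 10-12 hours, then exposed to compounds for 30-36 hours at 37C before ONE-Glo luminescence.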
# Rab9 prom act – activators of Rab9 promoter; 2.8% of 320,000 active; Huh7 Rab9 promoter-luciferase reporter, luminescence, 24 h; Potency, µM (top dose mostly 9.22 µM), for inactives: at the highest dose activation, negative = inhibition, actives largely listed as activators; further: % of control where 0% means no effect; nearly all actives have a fitted effect of over 60% in size
#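 Huh7 reporter line, Rab9 promoter upstream of luciferase. Compound exposure 24 h at 37 °C in reduced-serum medium with 10% FBS. Read-out: luminescence.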
# ELG1 genotoxic – genotoxicity induction in ELG1-luciferase HEK293T cells | Potency, µM (titrated, usually from 46 µM), for the others: at the top dose activity change, positive = activation, usual class: activators | AID 504466 | 1.3% of 330,000 active | HEK293T ELG1-luciferase reporter, luminescence, 16 h; further: % of control where 0% means no effect; nearly all actives have a fitted effect of over 60% in size
#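 HEK293T cells expressing luciferase-tagged ELG1 were exposed to compound or DMSO vehicle for 16 hr at 37 °C and 5% CO2. Luciferase activity was then measured with ONE-Glo after 30 min at room temperature.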
# * = called active by the depositor; u = inconclusive; x = not tested or not shown; [ ] = remark or other dose. The call rests on the fitted dose curve; in most records, active means well fitted curve in the direction sought with a large enough effect; inconclusive means small, poorly fitted or top-dose-only effect, or another doubt; inactive means no such curve, though single readings can be large; an effect the other way counts as inactive or inconclusive. Potency means the concentration at half of the fitted maximal effect.
SMILES,FLuc modulator,Luc counter,NPC1 promoter act,SMN2 splice enh,Rab9 prom act,ELG1 genotoxic
Cc1cccc(C)c1NC(=O)C1CCCN1C(=O)Nc1cccc(F)c1 (stereo not given),-3.8%,x,2.5%,x,-0.4%,-5.7%
Cc1cccc(OC(C)C(=O)Nc2ncn[nH]2)c1 (stereo not given),-2.6%,x,x,x,x,x
C(=N\Nc1nc(Nc2ccccc2)nc(Nc2ccccc2)n1)/c1cccnc1,u,-2.8%,2.9%,3.1%,3.6%,-5.7%
Cc1cc(-c2ccccc2)nc(N/N=C/c2ccccc2)n1,6.75µM*,x,u,x,u,16.8%
Cc1ccc(NC(=O)Nc2ccc(F)c(Cl)c2)cc1,4.26µM*,3.6%,u,12.6µM*,u,8.1%
COc1ccccc1N1CCN(C(=O)COc2ccc(S(=O)(=O)NC(C)(C)C)cc2)CC1,-1.7%,2.8%,-7.5%,x,-0.6%,-7.0%
O=C(NC1CCCCCCC1)c1cccc(Cl)c1,15.1µM*,x,u,x,u,u
CC(=O)Nc1nc(-c2ccc([N+](=O)[O-])cc2)cs1,1.1%,-2.4%,18.2%,-19.0%,u,1.8%
Cc1nc(/C(N)=N/OC(=O)c2ccccc2Cl)c(C(F)(F)F)o1,10.7µM*,x,u,x,u,u
Cc1ccc(NC(=O)CSc2nnc(-c3ccoc3C)n2CCCN(C)C)cc1Cl,1.9%,x,1.3%,x,2.3%,6.0%
COc1ccc(Cn2c(=S)[nH]c3ccsc3c2=O)cc1,-0.7%,4.4%,-0.8%,8.5%,-12.4%,-2.3%
COc1ccc(S(=O)(=O)Nc2ccccc2OC)cc1NC(=O)c1cc2ccccc2oc1=O,12µM*,x,3.98µM*,x,3.98µM*,u
O=C(CSCC(=O)OCC(=O)c1ccc(Br)cc1)Nc1ccc(Br)cc1,16.9µM*,3.8%,-5.3%,-5.9%,-7.5%,2.3%
CCOC(=O)c1c(C)oc2ncnc(Nc3ccc(CC)cc3)c12,-1.3%,x,x,-1.2%,x,x
CN(C)c1nc2c(c(=O)[nH]c(=O)n2C)n1Cc1ccc(F)cc1,-0.1%,1.5%,0.9%,12.2%,-8.5%,u
Cn1c(=O)n(C)c2cc(/C=C3/NC(=O)N(Cc4ccccc4)C3=O)ccc21,-0.3%,-5.4%,-0.5%,7.3%,-5.7%,9.2µM*
COc1ccccc1NC(=O)N1CC(=O)Nc2sc3c(c2C1c1ccccc1)CCCC3 (stereo not given),-7.8%,x,x,x,x,x
O=C(CCS(=O)(=O)c1ccc(Br)cc1)NCc1ccc(F)cc1,-2.8%,x,0.0%,x,2.9%,-1.1%[9.26 µM]
O=C(Nc1ccc(N2CCCCC2)cc1)c1ccc(F)cc1,1.2µM*,-10.7%,0.891µM*,3.55µM*,0.447µM*,1.64µM*
COCCn1c(C)cc(C(=O)COC(=O)c2ccc(NC(=O)CC#N)cc2)c1C,10.7µM*,-3.1%,2.82µM*,11.2µM*,2.24µM*,u
Cc1ccc(N=c2sc(C)c(C)n2C)cc1,21.3µM*,-1.3%,u,u,u,u
Cc1ccc(NC(=O)OCc2ccccc2S(C)=O)cc1 (stereo not given),-7.4%,-0.8%,-0.3%,-5.3%,18.4%,3.8%
O=C(Oc1ccc(/C=N/NC(=O)c2ccccc2O)cc1)c1ccccc1,u,-2.2%,1.9%,-1.9%,-3.4%,u
Nc1cccc(-c2nc3ccccc3[nH]2)c1,13.5µM*,-14.0%,2.82µM*,12.6µM*,3.98µM*,u
CCOC(=O)CNC(=O)c1cc(C)oc1C,9.3%,-0.2%,13.8%,u,11.2%,-4.6%
SMILES,FLuc modulator,Luc counter,NPC1 promoter act,SMN2 splice enh,Rab9 prom act,ELG1 genotoxic
CC1=NN(c2ccc([N+](=O)[O-])cc2)C(=O)/C1=C\N(C)C,10.7µM*,12.6µM*,-0.9%,4.6%,1.8%,u
Cc1cccc(Cn2c(=O)n(CCC(=O)NCc3ccc4c(c3)OCO4)c(=O)c3sccc32)c1,0.4%,x,x,-12.7%,x,x
O=C(NC(=O)c1ccccc1)C1=C(N2CCCC2)COC1=O,u,x,2.24µM*,x,1.26µM*,u
Clc1cccc(CSc2ncn(-c3ccccc3)n2)c1,19µM*,2.0%,16.0%,u,22.3%,u
CCCCOC(=O)c1ccc(NC(=O)c2ocnc2C)cc1,16.9µM*,-5.4%,18.7%,-8.5%,21.5%,4.7%
CCc1ccc(/C=N/NC(=O)Cc2ccc(OC)c(OC)c2)s1,-2.5%,x,0.4%,x,-9.9%,-5.8%
O=C(O)COn1c(-c2ccccc2)nc2ccc([N+](=O)[O-])cc21,15.1µM*,-4.4%,26.2%,28.9%,u,18.1%
O=[N+]([O-])c1cc(N(CCO)CCO)ccc1NCCO,x,x,x,-11.0%,x,x
COc1ccc(OC)c(/C=C/c2ccc3cccc(O)c3n2)c1,13.5µM*,x,10.6%,x,6.2%,u
COc1ccc(N(C(=O)c2cnccn2)C(C(=O)NC2CCCCC2)c2ccc(O)cc2)cc1 (stereo not given),-1.8%,-1.7%,-1.0%,x,8.5%,3.7%
C=CCc1cccc2cc(C(=O)Nc3cccc(C(=O)O)c3)c(=O)oc12,12µM*,x,u,x,u,9.3%
CCCCCn1cnc2sc(-c3ccccc3)cc2c1=O,6.75µM*,-0.4%,2.51µM*,u,2.24µM*,13.4%
CN(C)c1ccc(CNC(=O)c2ccc3c(c2)N(C)C(=O)C2CCCCN32)cc1 (stereo not given),3.2%,x,x,x,x,x
COc1ccc(CCNC(=O)Cc2cc(OCc3ccccc3)c(OC)cc2[N+](=O)[O-])cc1OC,0.1%,4.4%,-8.1%,-29.2%,-1.2%,-1.3%
COc1ccc(CNC(=S)N/N=C(/C)c2ccccc2)cc1,7.57µM*,x,u,x,u,18.3µM*
CC(C)(C)Nc1nc2cc([N+](=O)[O-])ccc2o1,u,x,-0.2%,x,0.6%,9.0%
Cc1ccc(-c2nc(SCC(=O)N(C)c3c(N)n(Cc4ccccc4)c(=O)[nH]c3=O)n[nH]2)cc1,-18.2%,x,1.2%,x,2.9%,4.9%
CCOc1ccc(Cc2noc3c2C(=O)CC(C)(C)C3)cc1OCC,-5.4%,8.3%,-2.9%,-41.2%,11.8%,u
CC(C)(C)C(=O)OCc1nc(-c2ccc3c(c2)OCCO3)cs1,0.536µM*,x,2.82µM*,x,3.16µM*,u
NS(=O)(=O)c1ccc(Nc2nc(-c3ccc(F)cc3)cs2)cc1,3.8%,5.3%,-2.8%,-51.7%,-2.5%,-5.9%
CCC(/C=C1\Sc2ccc(OC)cc2N1CC)=C\c1sc2ccc(OC)cc2[n+]1CCCS(=O)(=O)[O-],u,10µM*,-9.2%,x,-8.5%,-8.4%
Cc1cc(=O)[nH]c(N=N/C(=N/Nc2ccccc2C)c2ccccc2)n1,-19.9%,u,-16.4%,-94.1%,-28.8%,4.1%
COc1ccccc1/C=N\Nc1ccccc1[N+](=O)[O-],1.9µM*,x,u,x,2µM*,9.2µM*
